Screening data deposited in PubChem by National Center for Advancing Translational Sciences (NCATS).
A selection: hits, their analogues and other compounds. The true share with any hit is near 9.5%.
RE007 growth inh – less growth of the S. pombe RE007 Vpr strain; AID 651644; Potency, µM (doses to about 92.2 µM), hits mostly inhibitors; actives 0.21% (n = 360,000); S. pombe RE007 Vpr strain, BacTiter-Glo ATP luminescence, 24 h; active = well fitted falling curve with a large enough effect; inconclusive = small, poorly fitted or top-dose-only effect; inactive = no such curve, though single readings can be large or run the other way; note: nearly all actives have a fitted effect of over 50% in size
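Fission yeast strain RE007, carrying one chromosomally integrated HIV-1 vpr copy, was seeded at OD 0.01 in PMG+AL medium with 23 nL pinned compound. After 24 h at 30 °C and 99% humidity, viability was read by BacTiter-Glo luminescence.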
NS1 function inh – blocks influenza NS1 protein function; Potency, µM (top dose mostly 46.1 µM); actives 0.4% (n = 270,000); AID 2326; note: actives are rising curves; nearly all actives have a fitted effect of over 50% in size
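Growth recovery, yeast-based: influenza A NS1 expressed in S. cerevisiae causes slow growth, and suppressors are detected by OD600. The parent strain without NS1 is used as positive control.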
Pf growth 48h – inhibits P. falciparum growth in the first generation, 48 h | Potency, µM (doses to about 28.7 µM), actives largely listed as inhibitors | actives 5.9% (n = 310,000) | P. falciparum luciferase growth in erythrocytes, 48 h; active = well fitted inhibition curve with a large enough effect; inconclusive = small, poorly fitted or top-dose-only effect, or another doubt; inactive = no such curve, though single readings can be large or run the other way
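First compound was added to culture medium, then infected red cells at 0.1% parasitemia and 2% hematocrit (final). After incubation at 37 C under 5% CO2, luciferase detection reagent was dispensed and light output recorded.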
SARS PLP yeast – inhibitors of SARS-CoV papain-like protease in yeast; Potency, µM (series often up to 32.9 µM), most hits filed as activators; S. cerevisiae expressing SARS-CoV PLpro, growth rescue; AID 485353; actives 0.19% (n = 330,000); note: nearly all actives have a fitted effect of over 55% in size
Pf growth 96h – P. falciparum growth inhibition at 96 hour, primary screen for plastid delayed-death inhibitors; AID 504834; actives 6.9% (n = 320,000); Potency, µM (series often up to 28.7 µM), actives largely listed as inhibitors; P. falciparum luciferase reporter growth, 96 h; active = well fitted inhibition curve with a large enough effect; inconclusive = small, poorly fitted or top-dose-only effect, or another doubt; inactive = no such curve, though single readings can be large or run the other way
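Readout is luminescence from an integrated firefly luciferase in P. falciparum. Red cells, 2% hematocrit and 0.05% parasitemia final, were cultured with compound through two parasite generations (96 hours) at 37 C, 5% CO2.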
A number is an active result; – = inactive; ? = inconclusive; · = no result shown; [ ] = dose if it differs, or a comment. Unless noted, calls come from the whole dose curve.

SMILES	RE007 growth inh	NS1 function inh	Pf growth 48h	SARS PLP yeast	Pf growth 96h
CN(C)CCCNC(=O)/C(=C\c1ccc(-c2cccc([N+](=O)[O-])c2)o1)NC(=O)c1ccccc1	–	–	?	–	–
COc1cc(-c2nnc(SCC(=O)NC3CCCC3)n2C)cc(OC)c1O	–	–	–	–	?
CC(C)NC(=O)C1(C)CSCC(=O)N1CCCN1CCOCC1 (stereo unspecified)	–	·	·	·	·
C#CCOCCOCCOCCNc1nc(N2CCN(C(=O)[C@H]([C@@H](C)O)n3cc(CCCCN)nn3)CC2)nc(N2CCN(C(=O)[C@H](C)n3cc(CCCN=C(N)N)nn3)CC2)n1	–	–	–	–	?
COc1ccc(NC(=O)CSc2nnc(Cn3cnc([N+](=O)[O-])n3)n2C)cc1	–	–	–	–	–
CCOC(=O)CC(=O)CSc1nc2ccccc2c(=O)n1-c1ccc(C(=O)NCCOC)cc1	–	–	5.22µM	–	?
CC(Sc1ccc(S(=O)(=O)N2CCOCC2)cn1)C(=O)Nc1ccc(Cl)cc1Cl (stereo unspecified)	–	·	12µM	–	?
Cc1c(C(=O)N/N=C/c2ccc(O)cc2)sc(=S)n1C	–	?	–	–	–
Cc1cccc(/C=N/NC(=O)c2cc(Br)ccc2O)n1	–	–	–	–	12µM
COc1ccc(OC)c(S(=O)(=O)N2CCC(C(=O)NCc3ccccn3)CC2)c1	–	–	–	–	–
O=S(=O)(c1ccccc1)N(CC1CO1)c1cccc2ccccc12 (stereo unspecified)	–	–	11.7µM	–	?
COCCN(CC(=O)Nc1cccc(C)c1C)C(=O)c1cc(-c2ccncc2)nc2ccccc12	–	·	10µM	–	8.3µM
Cc1ccc(OCCCC(=O)Nc2cc(S(=O)(=O)N3CCOCC3)ccc2N2CCOCC2)cc1	–	·	10.4µM	–	–
CCN(CC(=O)Nc1ccc(OC)cc1)C(=O)c1ccc(OCc2c(C)noc2C)cc1	–	·	·	·	·
CC1=NN(c2ccc(C)cc2)C(=O)/C1=C\C=C\c1ccccc1	–	–	13µM	–	?
COc1ccc(CNCc2ccncc2)cc1OC	–	–	?	–	10µM
O=C(Nc1ccc(S(=O)(=O)Nc2ncccn2)cc1)c1ccc2ncsc2c1	–	?	?	–	?
CN(C)c1cc[n+](CC(=O)Nc2ccc(Oc3ccccc3)cc2)cc1	–	·	?	–	?
O=C(OCC(O)CO)c1ccccc1Nc1ccnc2cc(Cl)ccc12 (stereo unspecified)	–[18.4 µM]	·	8.3µM	–	?
COc1ccc(NS(=O)(=O)c2ccc(NC(=O)c3ccc(CN4CCOCC4)cc3)cc2)cc1	–	–	14.7µM	–	–
O=C1C(Sc2ccccc2)=C[C@@]2(O)CC[C@@H](O)[C@]1(Sc1ccccc1)[C@H]2O	–	·	·	·	·
CCOc1ccc2nc(C)cc(Nc3ccc4c(c3)OCCO4)c2c1	–	–	?	–	2.62µM
Cc1csc(N=Cc2ccc([N+](=O)[O-])o2)n1	–	·	·	·	·
CC1(C)CC(=O)C2=C(C1)Oc1ncn(CCCn3ccnc3)c(=N)c1C2c1ccccc1 (stereo unspecified)	–	–	?	–	?
C[C@]12CC[C@@H]3[C@H](CCC4=CC(=O)CC[C@]43C)[C@]1(O)CC[C@@]2(O)C(=O)CO	·	–	·	·	·
SMILES	RE007 growth inh	NS1 function inh	Pf growth 48h	SARS PLP yeast	Pf growth 96h
Cc1cc(C)c(OCC(O)CN2CCN(C(=O)c3ccccc3)CC2)c(C)c1 (stereo unspecified)	–	–	?	–	6.57µM
O=C(Cc1ccc(Cl)cc1)NNC(=S)NC(=O)c1cccnc1	–	–	–	–	4.1µM
Cc1ccc(SCCNC(=S)Nc2cc(C)ccc2C)cc1	–	–	·	–	8.28µM
CC(OC(=O)/C=C/c1cccc(F)c1)C(=O)NC1CCCCC1C (stereo unspecified)	–	–	–	–	–
Cc1ccc(Cn2c(N3CCN(C)CC3)nc3c2c(=O)[nH]c(=O)n3C)cc1	–	–	–	–	–
COc1cccc(C2Nc3c(F)cc(Br)cc3C3C=CCC32)c1OC (stereo unspecified)	–	–	9.28µM	–	11.7µM
Cc1ccc2[nH]c3c(N4CCN(Cc5ccccc5)CC4)ncnc3c2c1	–	–	1.65µM	–	·
CCOc1ccc(NC(=O)CN(C)C(=O)CCCOc2ccc(Cl)c(C)c2)cc1OCC	–	–	–	·	?
O=C(Cc1cccs1)Nc1ccc(-c2nnc(-c3ccccc3)o2)cc1	–	·	·	·	·
O=[N+]([O-])c1cccc(N/N=C/c2cc([N+](=O)[O-])ccc2O)c1	–	·	–	–	–
Cc1cc(S(=O)(=O)N(Cc2ccccc2Cl)c2ccc3c(c2)CCC3)ccc1-n1cnnn1	–	–	11.7µM	–	–
CCN(CC)CCNC(=O)C1(O)c2cc(Br)ccc2NC(=O)N1c1ccccc1 (stereo unspecified)	–	–	–[0.00184 µM]	–	2.6µM
